The full data set covers some 8,800 targets. This sample favours those with a hit. About 0.5% of all pairs of compound and target were hits. A number with no mark means an inactive call.
Assays:
Assay in all cases: log2 fold change, soluble protein after heating vs DMSO (PISA); higher = thermal stabilisation; K562 lysate, 10 uM; active = over 0.2 and 3.5 SD of the protein, either way, in both replicates (recomputed)
[1] = compound: CS(=O)(=O)CCNCc1ccc(-c2ccc3ncnc(Nc4ccc(OCc5cccc(F)c5)c(Cl)c4)c3c2)o1 [lapatinib]
Procedure, shortened: (§1)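 Following dounce homogenisation of K562 pellets in PBS pH 7.4 with 1 mM MgCl2, crude extract at 1 mg/mL protein was incubated for 30 min with 10 μM compound. Aliquots were then heated for 3 min over 48°C-58°C and pooled, NP-40 was added to 0.5% at 4°C, and soluble protein was recovered as the supernatant at 21,000xg for 90 min. Channel-sum-equalised TMTpro 16plex LC-MS/MS quantified this protein. Each value, from duplicates, is a log-two fold change in thermal stability relative to solvent controls.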

[2] = compound: CS(=O)(=O)N1CCN(Cc2cc3nc(-c4cccc5[nH]ncc45)nc(N4CCOCC4)c3s2)CC1 [pictilisib]
Procedure, shortened: as §1

[3] = compound: C[C@@H](Oc1cc(-c2cnn(C3CCNCC3)c2)cnc1N)c1c(Cl)ccc(F)c1Cl [crizotinib]
Procedure, shortened: as §1

[4] = compound: C[C@H](C1=CC=C(C=C1)C(=O)NC2=C3C=CNC3=NC=C2)N
Procedure, shortened: as §1

[5] = compound: C[C@H](Nc1ncnc2nc[nH]c12)c1cc2cccc(Cl)c2c(=O)n1-c1ccccc1 [duvelisib]
Procedure, shortened: as §1

[6] = compound: Cc1cc(Nc2cc(CN3CCOCC3)c3nc(C)c(Cc4ccc(Cl)cc4F)n3n2)n[nH]1 [gandotinib]
Procedure, shortened: as §1

[7] = compound: Cc1cc(Nc2cc(N3CCN(C)CC3)nc(Sc3ccc(NC(=O)C4CC4)cc3)n2)n[nH]1 [tozasertib]
Procedure, shortened: as §1

[8] = compound: Cc1ccc(-n2nc(C(C)(C)C)cc2NC(=O)Nc2ccc(OCCN3CCOCC3)c3ccccc23)cc1 [doramapimod]
Procedure, shortened: as §1

[9] = compound: Cc1ccc(NC(=O)c2ccc(CN3CC[C@H](N(C)C)C3)c(C(F)(F)F)c2)cc1Nc1nccc(-c2cncnc2)n1 [bafetinib]
Procedure, shortened: as §1

[10] = compound: Cc1cccc(CC(=O)N2CCc3c2ccc(-c2cn(C)c4ncnc(N)c24)c3F)n1
Procedure, shortened: as §1

Sequence of UniProt Q9NS87 (Q9NS87 whole entry, looked up): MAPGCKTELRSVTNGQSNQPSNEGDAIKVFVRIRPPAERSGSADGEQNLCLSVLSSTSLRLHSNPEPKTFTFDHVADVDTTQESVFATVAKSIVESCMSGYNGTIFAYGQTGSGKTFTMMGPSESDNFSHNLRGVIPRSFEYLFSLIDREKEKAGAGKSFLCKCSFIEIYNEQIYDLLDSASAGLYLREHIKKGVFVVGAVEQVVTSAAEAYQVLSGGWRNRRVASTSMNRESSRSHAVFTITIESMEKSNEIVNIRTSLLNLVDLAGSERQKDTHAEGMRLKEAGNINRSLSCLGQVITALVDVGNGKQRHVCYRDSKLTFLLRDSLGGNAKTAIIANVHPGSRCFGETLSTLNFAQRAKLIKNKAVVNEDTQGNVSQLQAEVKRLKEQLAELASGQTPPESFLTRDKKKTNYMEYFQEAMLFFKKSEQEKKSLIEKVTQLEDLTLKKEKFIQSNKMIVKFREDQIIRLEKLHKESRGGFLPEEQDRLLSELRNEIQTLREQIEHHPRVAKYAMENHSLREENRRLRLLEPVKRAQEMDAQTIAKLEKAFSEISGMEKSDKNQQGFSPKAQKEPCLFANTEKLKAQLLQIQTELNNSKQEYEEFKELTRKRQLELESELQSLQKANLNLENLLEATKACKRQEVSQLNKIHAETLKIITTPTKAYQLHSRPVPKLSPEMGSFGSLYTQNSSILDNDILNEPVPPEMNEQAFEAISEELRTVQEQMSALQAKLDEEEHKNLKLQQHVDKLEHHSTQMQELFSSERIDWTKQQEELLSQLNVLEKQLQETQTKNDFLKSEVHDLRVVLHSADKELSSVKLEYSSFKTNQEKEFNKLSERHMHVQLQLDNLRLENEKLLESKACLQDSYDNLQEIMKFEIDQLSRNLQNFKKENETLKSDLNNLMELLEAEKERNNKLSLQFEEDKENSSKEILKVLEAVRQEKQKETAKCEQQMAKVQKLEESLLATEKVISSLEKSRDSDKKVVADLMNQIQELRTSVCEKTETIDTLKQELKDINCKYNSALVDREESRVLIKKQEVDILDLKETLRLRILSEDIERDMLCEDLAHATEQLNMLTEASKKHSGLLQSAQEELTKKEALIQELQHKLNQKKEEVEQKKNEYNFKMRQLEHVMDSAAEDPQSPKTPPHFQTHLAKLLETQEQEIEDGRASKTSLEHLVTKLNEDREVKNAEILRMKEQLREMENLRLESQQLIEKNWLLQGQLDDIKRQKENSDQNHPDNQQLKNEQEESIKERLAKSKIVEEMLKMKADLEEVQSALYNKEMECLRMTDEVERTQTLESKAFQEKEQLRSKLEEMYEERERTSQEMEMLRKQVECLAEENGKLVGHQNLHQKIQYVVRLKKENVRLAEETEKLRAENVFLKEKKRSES
Sequence of UniProt O15021 (O15021 whole entry, looked up): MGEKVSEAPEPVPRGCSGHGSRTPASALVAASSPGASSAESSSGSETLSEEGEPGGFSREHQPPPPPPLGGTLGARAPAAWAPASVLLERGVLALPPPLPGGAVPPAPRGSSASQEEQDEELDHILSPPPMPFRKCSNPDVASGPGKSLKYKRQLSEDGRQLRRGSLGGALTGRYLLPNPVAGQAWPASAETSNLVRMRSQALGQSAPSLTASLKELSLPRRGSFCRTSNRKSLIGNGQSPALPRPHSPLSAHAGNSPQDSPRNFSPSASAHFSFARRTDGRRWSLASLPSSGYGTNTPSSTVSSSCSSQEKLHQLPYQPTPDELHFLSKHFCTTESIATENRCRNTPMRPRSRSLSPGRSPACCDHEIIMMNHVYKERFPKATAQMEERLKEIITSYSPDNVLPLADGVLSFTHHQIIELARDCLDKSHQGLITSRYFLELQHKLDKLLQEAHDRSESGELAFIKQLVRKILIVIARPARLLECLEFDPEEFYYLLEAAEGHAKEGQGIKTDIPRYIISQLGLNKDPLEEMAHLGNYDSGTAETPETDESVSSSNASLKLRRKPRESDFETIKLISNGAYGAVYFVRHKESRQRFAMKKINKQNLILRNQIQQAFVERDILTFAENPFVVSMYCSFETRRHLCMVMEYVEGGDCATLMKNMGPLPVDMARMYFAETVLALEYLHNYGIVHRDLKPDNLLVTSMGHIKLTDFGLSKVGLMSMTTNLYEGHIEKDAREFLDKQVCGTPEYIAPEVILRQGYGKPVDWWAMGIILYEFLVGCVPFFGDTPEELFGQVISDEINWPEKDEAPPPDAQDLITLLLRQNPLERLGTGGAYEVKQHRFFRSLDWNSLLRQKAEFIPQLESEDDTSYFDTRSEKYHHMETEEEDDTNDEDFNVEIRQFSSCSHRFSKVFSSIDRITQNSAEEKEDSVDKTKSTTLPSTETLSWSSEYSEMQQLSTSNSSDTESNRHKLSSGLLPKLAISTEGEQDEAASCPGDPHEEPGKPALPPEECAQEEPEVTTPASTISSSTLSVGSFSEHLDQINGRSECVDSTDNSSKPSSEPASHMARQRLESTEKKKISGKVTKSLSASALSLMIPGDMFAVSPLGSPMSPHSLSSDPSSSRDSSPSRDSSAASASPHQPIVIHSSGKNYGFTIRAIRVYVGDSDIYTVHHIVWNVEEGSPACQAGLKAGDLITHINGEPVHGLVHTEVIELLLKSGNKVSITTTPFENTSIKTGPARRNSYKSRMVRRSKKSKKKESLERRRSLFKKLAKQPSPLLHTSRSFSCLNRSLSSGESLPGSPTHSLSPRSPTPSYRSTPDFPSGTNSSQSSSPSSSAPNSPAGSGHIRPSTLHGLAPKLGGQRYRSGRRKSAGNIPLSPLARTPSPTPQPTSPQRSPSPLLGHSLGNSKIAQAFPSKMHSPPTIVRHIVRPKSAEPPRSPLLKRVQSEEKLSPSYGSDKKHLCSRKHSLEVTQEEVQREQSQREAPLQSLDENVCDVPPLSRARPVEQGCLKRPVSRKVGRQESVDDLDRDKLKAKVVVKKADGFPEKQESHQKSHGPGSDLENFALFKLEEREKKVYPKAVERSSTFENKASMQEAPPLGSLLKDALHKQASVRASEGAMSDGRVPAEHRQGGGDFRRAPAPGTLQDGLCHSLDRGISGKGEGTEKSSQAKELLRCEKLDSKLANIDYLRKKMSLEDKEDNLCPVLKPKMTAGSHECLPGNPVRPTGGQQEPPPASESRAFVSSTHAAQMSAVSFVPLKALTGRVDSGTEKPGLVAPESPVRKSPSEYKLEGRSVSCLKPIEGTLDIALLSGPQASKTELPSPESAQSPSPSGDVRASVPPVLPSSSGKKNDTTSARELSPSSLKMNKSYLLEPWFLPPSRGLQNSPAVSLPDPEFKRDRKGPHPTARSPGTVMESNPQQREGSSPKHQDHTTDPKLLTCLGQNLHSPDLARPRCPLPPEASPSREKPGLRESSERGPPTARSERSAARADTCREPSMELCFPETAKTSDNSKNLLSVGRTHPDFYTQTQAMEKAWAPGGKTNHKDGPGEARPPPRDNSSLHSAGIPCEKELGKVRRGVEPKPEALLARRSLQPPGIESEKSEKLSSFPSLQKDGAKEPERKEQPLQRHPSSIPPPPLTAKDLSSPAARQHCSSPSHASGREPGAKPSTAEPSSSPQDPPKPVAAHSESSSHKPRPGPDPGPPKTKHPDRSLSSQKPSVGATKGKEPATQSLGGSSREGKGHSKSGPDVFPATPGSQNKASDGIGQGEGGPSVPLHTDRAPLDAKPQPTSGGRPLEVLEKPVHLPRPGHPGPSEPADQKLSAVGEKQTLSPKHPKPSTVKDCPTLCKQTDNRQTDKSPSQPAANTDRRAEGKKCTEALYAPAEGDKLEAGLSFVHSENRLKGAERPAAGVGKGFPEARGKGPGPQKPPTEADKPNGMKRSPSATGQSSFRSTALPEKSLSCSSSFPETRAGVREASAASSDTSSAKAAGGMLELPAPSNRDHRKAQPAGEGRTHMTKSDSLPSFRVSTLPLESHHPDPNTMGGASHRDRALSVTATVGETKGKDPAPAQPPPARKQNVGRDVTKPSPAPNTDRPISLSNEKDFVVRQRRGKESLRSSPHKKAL
Sequence of UniProt Q9NZB8 (Q9NZB8 whole entry, looked up): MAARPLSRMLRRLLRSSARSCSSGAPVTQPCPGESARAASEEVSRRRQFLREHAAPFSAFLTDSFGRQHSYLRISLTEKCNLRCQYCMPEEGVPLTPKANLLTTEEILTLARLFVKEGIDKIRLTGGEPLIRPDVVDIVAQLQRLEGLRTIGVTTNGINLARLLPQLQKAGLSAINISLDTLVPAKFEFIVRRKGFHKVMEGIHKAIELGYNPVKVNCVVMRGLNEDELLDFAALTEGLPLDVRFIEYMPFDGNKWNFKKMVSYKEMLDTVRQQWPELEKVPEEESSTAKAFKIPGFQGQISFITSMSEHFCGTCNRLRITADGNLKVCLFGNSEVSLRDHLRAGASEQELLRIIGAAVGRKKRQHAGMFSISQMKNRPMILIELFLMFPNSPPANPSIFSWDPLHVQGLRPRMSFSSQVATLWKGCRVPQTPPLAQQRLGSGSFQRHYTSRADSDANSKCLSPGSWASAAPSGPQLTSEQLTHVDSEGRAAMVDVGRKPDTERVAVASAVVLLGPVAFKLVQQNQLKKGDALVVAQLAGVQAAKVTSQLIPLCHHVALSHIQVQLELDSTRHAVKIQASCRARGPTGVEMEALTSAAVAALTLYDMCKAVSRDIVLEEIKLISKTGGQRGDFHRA
Sequence of UniProt Q9H8H3 (Q9H8H3 whole entry, looked up): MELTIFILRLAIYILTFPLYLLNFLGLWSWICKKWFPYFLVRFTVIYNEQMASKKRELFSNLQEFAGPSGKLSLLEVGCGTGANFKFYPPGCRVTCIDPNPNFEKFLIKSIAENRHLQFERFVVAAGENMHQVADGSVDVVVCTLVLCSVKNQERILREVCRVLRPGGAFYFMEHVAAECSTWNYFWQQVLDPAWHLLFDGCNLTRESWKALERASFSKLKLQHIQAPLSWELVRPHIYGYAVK
Sequence of UniProt Q13015 (Q13015 whole entry, looked up): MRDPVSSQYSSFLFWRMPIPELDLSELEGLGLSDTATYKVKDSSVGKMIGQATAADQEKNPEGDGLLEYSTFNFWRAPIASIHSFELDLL

Row | Target | log2 fold change [1] | log2 fold change [2] | log2 fold change [3] | log2 fold change [4] | log2 fold change [5] | log2 fold change [6] | log2 fold change [7] | log2 fold change [8] | log2 fold change [9] | log2 fold change [10]
1 | MED16 (UniProt Q9Y2X0) | -0.014 | -0.154 | 0.03 | 0.167 | -0.027 | -0.261 (active) | 0.012 | 0.021 | 0.051 | -0.065
2 | KLC2 (UniProt Q9H0B6) | -0.012 | -0.057 | -0.047 | 0.025 | -0.031 | -0.145 | 0.012 | 0.065 | -0.043 | 0.074
3 | MGAT5 (UniProt Q09328) | 0.022 | 0.066 | -0.051 | 0.098 | 0.018 | -0.106 | -0.037 | 0.023 | 0.079 | -0.112
4 | MPI (UniProt P34949) | 0.02 | -0.017 | -0.029 | 0.174 | 0.007 | -0.055 | -0.043 | 0.032 | 0.013 | -0.014
5 | MOCS1 isoform 8 (UniProt Q9NZB8) | -0.022 | -0.003 | -0.046 | -0.078 | 0 | 0.012 | 0.11 | 0.018 | -0.032 | 0.04
6 | MON2 isoform 5 (UniProt Q7Z3U7) | -0.034 | -0.027 | -0.077 | -0.042 | 0.003 | -0.031 | 0.001 | -0.011 | -0.035 | 0.12
7 | MGST1 (UniProt P10620) | -0.047 | 0.018 | 0.003 | 0.22 (active) | 0.013 | -0.025 | -0.011 | -0.041 | -0.032 | -0.016
8 | MAP4 (UniProt P27816) | -0.002 | 0.012 | 0.013 | -0.032 | -0.004 | 0.058 | -0.014 | -0.044 | 0.018 | -0.007
9 | MLLT11 (UniProt Q13015) | 0.051 | 0.237 | 0 | 0.025 | 0.002 | 0.329 | 0.087 | 0.447 (active) | -0.017 | 0.084
10 | METTL7A (UniProt Q9H8H3) | 0.023 | 0.019 | 0.177 | -0.019 | 0.021 | 0.226 | -0.081 | 0.071 | 0.048 | 0.019
11 | LSG1 (UniProt Q9H089) | -0.002 | -0.044 | -0.191 | -0.099 | -0.075 | 0.037 | -0.03 | 0.085 | -0.077 | 0.072
12 | LUC7L (UniProt Q9NQ29) | -0.022 | -0.009 | 0.097 | -0.097 | 0.006 | -0.32 (active) | 0.012 | -0.028 | -0.022 | 0.023
13 | KIF15 (UniProt Q9NS87) | -0.02 | 0.006 | -0.017 | 0 | -0.002 | -0.017 | 0.008 | 0.006 | -0.025 | 0.033
14 | MAT2B (UniProt Q9NZL9) | 0.008 | -0.028 | 0.007 | 0.063 | -0.031 | -0.02 | 0.019 | -0.023 | -0.007 | 0.005
15 | MLST8 (UniProt Q9BVC4) | -0.028 | -0.073 | 0.004 | -0.034 | -0.028 | -0.055 | 0.078 | 0.08 | -0.026 | 0.032
16 | LARP4B (UniProt Q92615) | 0.01 | 0.016 | -0.019 | -0.051 | -0.033 | 0.029 | -0.009 | -0.044 | -0.047 | 0.096
17 | KNOP1 (UniProt Q1ED39) | -0.046 | 0.03 | -0.068 | 0.004 | 0.022 | 0.027 | -0.085 | 0.1 | -0.06 | -0.011
18 | MBD2 (UniProt Q9UBB5) | -0.009 | 0.017 | 0.006 | -0.035 | 0.02 | -0.004 | 0.029 | 0.045 | -0.006 | -0.032
19 | MAST4 (UniProt O15021) | -0.12 | 0.122 | 0.079 | -0.065 | -0.089 | 0.374 | 0.274 | -0.121 | -0.103 | 0.017
20 | LYN (UniProt P07948) | -0.184 | -0.036 | 0.093 | -0.079 | -0.042 | 0.551 | 0.11 | 0.026 | 0.763 (active) | -0.005
21 | KIF2C (UniProt Q99661) | 0.002 | -0.003 | -0.007 | 0.004 | 0.011 | -0.051 | -0.008 | 0.022 | 0.004 | -0.002
22 | KIF14 (UniProt Q15058) | 0.016 | -0.277 | -0.053 | -0.082 | 0.025 | -0.011 | 0.002 | 0.046 | -0.087 | 0.042
23 | MRPL10 isoform 2 (UniProt Q7Z7H8) | -0.02 | -0.041 | -0.104 | 0.152 | 0.034 | -0.037 | -0.01 | 0.104 | -0.059 | -0.012
24 | LZTR1 (UniProt Q8N653) | 0.177 | -0.031 | -0.092 | 0.135 | -0.033 | -0.121 | -0.023 | 0.083 | 0.005 | 0.026
25 | MICB, A0A140T979 | -0.169 | -0.074 | -0.067 | -0.042 | 0.052 | 0.011 | -0.177 | -0.003 | -0.001 | 0.027
26 | LPCAT1 (UniProt Q8NF37) | 0.005 | -0.034 | -0.031 | -0.209 | -0.107 | 0.115 | 0.006 | -0.048 | -0.072 | 0.078
27 | LARS (UniProt Q9P2J5) | -0.004 | -0.015 | -0.043 | 0.047 | -0.013 | -0.081 | 0.012 | -0.009 | -0.048 | -0.005
